{"source": "PubChem BioAssay (Tox21)", "note": "Where “and” joins values, the source holds several entries; their conditions need not be identical. Equal values may be shown once. Results filed as inconclusive are left out. Where a structure was tested more than once in an assay, its records may differ in their call. Calls of active or inactive are those of the source. The call rests on the fitted dose curve; in most records, active means well fitted inhibition curve with a large enough effect in the repeat runs; inconclusive means weak or mixed curves; inactive means no such curve, though single readings can be large or run the other way. On the % scale 0 is the no-effect control and ±100 the full control effect; potency means the concentration at half of the fitted maximal effect.", "data": [{"molecular_target": "Cytochrome P450 2D6 (Homo sapiens) (UniProt P10635)", "sequence (P10635 whole entry, looked up)": "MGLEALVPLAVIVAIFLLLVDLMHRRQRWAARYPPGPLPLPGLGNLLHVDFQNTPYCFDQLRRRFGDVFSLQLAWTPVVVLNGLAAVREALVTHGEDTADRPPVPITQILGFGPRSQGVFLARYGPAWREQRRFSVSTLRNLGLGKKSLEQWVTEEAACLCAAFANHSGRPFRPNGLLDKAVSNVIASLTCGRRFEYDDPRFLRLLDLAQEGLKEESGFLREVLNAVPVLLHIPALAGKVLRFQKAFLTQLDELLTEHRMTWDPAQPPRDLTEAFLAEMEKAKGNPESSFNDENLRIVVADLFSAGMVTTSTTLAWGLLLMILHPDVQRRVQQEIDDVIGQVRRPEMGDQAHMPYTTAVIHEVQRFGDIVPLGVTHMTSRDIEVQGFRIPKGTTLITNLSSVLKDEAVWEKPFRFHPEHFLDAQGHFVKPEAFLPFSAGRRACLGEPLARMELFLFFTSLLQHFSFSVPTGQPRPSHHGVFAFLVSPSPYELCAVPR", "assay": "Cytochrome P450 Family 2 Subfamily D Member 6 (CYP2D6) small molecule antagonists: luciferase reporter qHTS assay (AID 1671196); further: nearly all actives have a fitted effect of over 50% in size", "settings": "P450-Glo CYP2D6 enzyme assay, luciferin luminescence, 1 h; series mostly up to 115 µM; activity change, negative = inhibition: at the top concentration", "how_it_was_run": "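Room-temperature luminescent CYP2D6 activity assay: compound preincubated 10 min with enzyme–substrate mix, NADPH-initiated reaction 1 h, detection reagent 20 min before reading.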", "values": [{"smiles": "CN1CCC[C@H]1c1cccnc1", "Potency": "35.3 µM (active) and inactive"}, {"smiles": "CCCCCCCCCCCCCCCC[N+](C)(C)Cc1ccccc1", "Potency": "923 nM (active) and 406 nM (active) and 389 nM (active)"}, {"smiles": "O=c1[nH]cc(F)c(=O)[nH]1", "Potency": "inactive and 34.7 µM (active)"}, {"smiles": "C=CCc1ccc(O)c(OC)c1", "Potency": "9.97 µM (active) and inactive"}, {"smiles": "Cc1cc(C)nc(NS(=O)(=O)c2ccc(N)cc2)n1", "Potency": "inactive"}, {"smiles": "CS(=O)(=O)OCCCCOS(C)(=O)=O", "Potency": "35.7 µM (active)"}, {"smiles": "OC[C@H]1O[C@H](O[C@]2(CCl)O[C@H](CCl)[C@@H](O)[C@@H]2O)[C@H](O)[C@@H](O)[C@H]1Cl", "Potency": "inactive"}, {"smiles": "CCN(CC)C(=O)c1cccc(C)c1", "Potency": "inactive"}, {"smiles": "Cc1ncc([N+](=O)[O-])n1CCO", "Potency": "inactive"}, {"smiles": "COc1ccc2cc(S(=O)(=O)N[C@H](CC(=O)N[C@H](Cc3ccc(CN4[C@H](C)CCC[C@@H]4C)cc3)C(=O)N(C)C(C)C)c3ccc4c(c3)OCO4)ccc2c1", "Potency": "0.169 µM (active)"}, {"smiles": "CC(O)(P(=O)(O)O)P(=O)(O)O", "Potency": "inactive"}, {"smiles": "CC1(C)S[C@@H]2[C@H](NC(=O)[C@H](N)c3ccccc3)C(=O)N2[C@H]1C(=O)O", "Potency": "44.5 µM (active) and inactive"}, {"smiles": "NC(=O)n1c(O)c(C(=O)c2cccs2)c2cc(Cl)ccc21", "activity change, negative = inhibition": "-15.2% [at 53 µM] (inactive)"}, {"smiles": "C=C(C)C(=O)OCC(C)O", "note": "(centres undefined)", "Potency": "inactive"}, {"smiles": "CCN(Cc1c(F)cccc1Cl)c1c([N+](=O)[O-])cc(C(F)(F)F)cc1[N+](=O)[O-]", "activity change, negative = inhibition": "-13.6% (inactive)"}, {"smiles": "O=C1O[C@H]([C@@H](O)CO)C(O)=C1O", "Potency": "inactive"}, {"smiles": "CC12CCC(CC1)C(C)(C)O2", "Potency": "inactive"}, {"smiles": "CC(=O)C(=O)O", "Potency": "inactive"}, {"smiles": "Cc1cn([C@H]2C=C[C@@H](CO)O2)c(=O)[nH]c1=O", "Potency": "inactive"}, {"smiles": "NS(=O)(=O)c1cc2c(cc1Cl)NCNS2(=O)=O", "Potency": "inactive"}, {"smiles": "Cc1c(C(=O)O)c(O)cc2c1C(=O)c1c(O)c([C@@H]3O[C@H](CO)[C@@H](O)[C@H](O)[C@H]3O)c(O)c(O)c1C2=O", "Potency": "31 µM (active) and 39.9 µM (active)"}, {"smiles": "C1=CC2C3C=CC(C3)C2C1", "note": "(centres undefined)", "Potency": "6.99 µM (active)"}, {"smiles": "CC1(C)O[C@@H]2C[C@H]3[C@@H]4CCC5=CC(=O)C=C[C@]5(C)[C@@]4(F)[C@@H](O)C[C@]3(C)[C@]2(C(=O)CO)O1", "Potency": "31.9 µM (active) and inactive"}, {"smiles": "CCOc1ccc(NC(C)=O)cc1", "Potency": "inactive"}, {"smiles": "NC(=O)c1cccnc1", "Potency": "inactive"}, {"smiles": "O=C(O)CC(O)C(=O)O", "note": "(centres undefined)", "Potency": "inactive"}]}, {"molecular_target": "Cytochrome P450 2C19 (Homo sapiens) (UniProt P33261)", "sequence (P33261 whole entry, looked up)": "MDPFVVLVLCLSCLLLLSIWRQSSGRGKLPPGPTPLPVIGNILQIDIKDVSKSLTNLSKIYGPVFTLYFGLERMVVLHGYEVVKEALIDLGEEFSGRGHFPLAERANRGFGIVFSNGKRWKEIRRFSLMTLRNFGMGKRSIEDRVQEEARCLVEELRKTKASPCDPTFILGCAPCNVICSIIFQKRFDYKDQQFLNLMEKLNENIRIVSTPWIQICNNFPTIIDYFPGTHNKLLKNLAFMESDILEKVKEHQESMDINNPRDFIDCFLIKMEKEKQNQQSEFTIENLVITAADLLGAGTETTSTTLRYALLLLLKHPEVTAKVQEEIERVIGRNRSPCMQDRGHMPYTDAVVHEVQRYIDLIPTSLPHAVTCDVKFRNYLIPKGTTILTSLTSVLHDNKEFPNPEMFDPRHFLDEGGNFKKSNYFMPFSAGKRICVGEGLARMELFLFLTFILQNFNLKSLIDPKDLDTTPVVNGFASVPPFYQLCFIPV", "assay": "Cytochrome P450 Family 2 Subfamily C Member 19 (CYP2C19) small molecule antagonists: luciferase reporter qHTS assay (AID 1671197); further: nearly all actives have a fitted effect of over 65% in size", "settings": "P450-Glo CYP2C19 enzyme, luciferin luminescence, 1 h; series mostly up to 115 µM; activity change, negative = inhibition: at the top concentration", "how_it_was_run": "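P450-Glo CYP2C19 screening system; proluciferin substrate; DMSO compound stocks; 10 min RT preincubation; NADPH regeneration, 1 h at 37C; luciferin detection reagent, 20 min RT; luminescence as RLU.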", "values": [{"smiles": "CN1CCC[C@H]1c1cccnc1", "Potency": "inactive"}, {"smiles": "CCCCCCCCCCCCCCCC[N+](C)(C)Cc1ccccc1", "Potency": "32.7 µM (active) and 51.2 µM (active) and 27.5 µM (active)"}, {"smiles": "Nc1ccc([N+](=O)[O-])cc1O", "Potency": "6.33 µM (active)"}, {"smiles": "O=c1[nH]cc(F)c(=O)[nH]1", "Potency": "20.8 µM (active) and inactive"}, {"smiles": "C=CCc1ccc(O)c(OC)c1", "Potency": "39.7 µM (active) and 56.4 µM (active) and inactive"}, {"smiles": "Cc1cc(C)nc(NS(=O)(=O)c2ccc(N)cc2)n1", "Potency": "80.6 µM (active) and inactive"}, {"smiles": "CN(C)C(=S)SC(=S)N(C)C", "Potency": "16.3 µM (active) and 20 µM (active) and 7.76 µM (active)"}, {"smiles": "CS(=O)(=O)OCCCCOS(C)(=O)=O", "Potency": "56.6 µM (active) and inactive"}, {"smiles": "Nc1ccc(O)c([N+](=O)[O-])c1", "Potency": "22.2 µM (active)"}, {"smiles": "OC[C@H]1O[C@H](O[C@]2(CCl)O[C@H](CCl)[C@@H](O)[C@@H]2O)[C@H](O)[C@@H](O)[C@H]1Cl", "Potency": "inactive"}, {"smiles": "COc1ccc(OC(F)(F)F)cc1CN[C@H]1CCCN[C@H]1c1ccccc1", "Potency": "79.6 µM (active)"}, {"smiles": "CCN(CC)C(=O)c1cccc(C)c1", "Potency": "inactive and 71 µM (active)"}, {"smiles": "Cc1ncc([N+](=O)[O-])n1CCO", "Potency": "inactive"}, {"smiles": "CC(O)(P(=O)(O)O)P(=O)(O)O", "Potency": "inactive"}, {"smiles": "CC1(C)S[C@@H]2[C@H](NC(=O)[C@H](N)c3ccccc3)C(=O)N2[C@H]1C(=O)O", "Potency": "inactive"}, {"smiles": "C=C(C)C(=O)OCC(C)O", "note": "(centres undefined)", "Potency": "inactive"}, {"smiles": "COc1cccc(O)c1O", "Potency": "58.6 µM (active)"}, {"smiles": "CCN(Cc1c(F)cccc1Cl)c1c([N+](=O)[O-])cc(C(F)(F)F)cc1[N+](=O)[O-]", "Potency": "2.24 µM (active)"}, {"smiles": "O=C1O[C@H]([C@@H](O)CO)C(O)=C1O", "Potency": "inactive"}, {"smiles": "CC12CCC(CC1)C(C)(C)O2", "Potency": "inactive"}, {"smiles": "CC(=O)C(=O)O", "Potency": "inactive"}, {"smiles": "Cc1cn([C@H]2C=C[C@@H](CO)O2)c(=O)[nH]c1=O", "Potency": "inactive"}, {"smiles": "COc1ccc(CN(CCN(C)C)c2ccccn2)cc1", "Potency": "9.94 µM (active) and 32.8 µM (active) and 21.9 µM (active)"}, {"smiles": "NS(=O)(=O)c1cc2c(cc1Cl)NCNS2(=O)=O", "Potency": "62.3 µM (active) and inactive"}, {"smiles": "Cc1c(C(=O)O)c(O)cc2c1C(=O)c1c(O)c([C@@H]3O[C@H](CO)[C@@H](O)[C@H](O)[C@H]3O)c(O)c(O)c1C2=O", "Potency": "39 µM (active)"}, {"smiles": "C1=CC2C3C=CC(C3)C2C1", "note": "(centres undefined)", "activity change, negative = inhibition": "-13.7% (inactive)"}, {"smiles": "CC1(C)O[C@@H]2C[C@H]3[C@@H]4CCC5=CC(=O)C=C[C@]5(C)[C@@]4(F)[C@@H](O)C[C@]3(C)[C@]2(C(=O)CO)O1", "Potency": "inactive"}, {"smiles": "NC(=O)c1cccnc1", "Potency": "49.3 µM (active) and inactive"}]}]}
